The assay in a line: Identification of antibody-drug conjugate (ADC) payloads which are substrates of ATP-binding cassette drug efflux transporters: ABCG2-HEK293-R5 cell line. The following applies: ABCG2-HEK293-R5 viability, CellTiter-Glo ATP luminescence, 48 h. The text has this:
Antibody-drug conjugates (ADCs) feature an antibody recognizing a specific protein joined to a potent toxic payload. Numerous antibody-drug conjugates have received FDA approval; however, clinical resistance arises. Resistance mechanisms include decreased expression or mutation of the antibody target, impaired payload release, or increased expression of ATP-binding cassette (ABC) efflux transporters associated with multidrug resistance. We therefore sought to characterize the interaction of ABC multidrug transporters with ADC payloads. We performed a high-throughput screen with 27 common ADC payloads using cells lines expressing ABC transporters P-glycoprotein (P-gp, encoded by ABCB1) or ABCG2 (encoded by ABCG2). Confirmatory assays were also performed using cells transfected to express P-gp, ABCG2, or MRP1 (encoded by ABCC1). Several commonly used ADC payloads were substrates of P-gp, including calicheamicin gamma1, monomethyl auristatin E, DM1, and DM4. All the pyrrolobenzodiazepines tested - SJG136, SGD-1882, SG2057, and SG3199 - were substrates of P-gp, ABCG2, and MRP1. […] These findings highlight the risk of transporter-mediated resistance with certain ADC payloads and underscore the importance of selecting payloads that evade ABC transporter recognition in future ADC development.
HEK-293 cells were transfected with empty vector (pcDNA) or vector containing the human ABCB1 (MDR-19), ABCG2 (R-5), or ABCC1 gene (MRP1) and were maintained in EMEM with 2 mg/mL G418 added to maintain transporter expression. The HeLa derivative KB-3-1 and the P-gp overexpressing KB-8-5-11 subline were maintained in DMEM; KB-8-5-11 additionally received 100 ng/mL colchicine. H460 parental cells were obtained from the Division of Cancer Treatment and Diagnosis Tumor Repository, National Cancer Institute at Frederick, MD and were cultured in RPMI. The ABCG2 expressing subline H460 MX20 was generated by selecting H460 cells in 20 nM mitoxantrone. Media in all cases was supplemented with 10% FBS and 1% penicillin-streptomycin. We explored 27 common ADC payloads, in two orthogonal, paired cell line sets-a drug selected and transfected set for each transporter--to identify substrates of the ABC transporters P-gp and ABCG2. Compounds were sourced from Levena Biopharma (San Diego, CA), Selleck Chem (Houston, TX), ChemieTek (Indianapolis, IN), or Microsource Discovery Systems (Gaylordsville, CT). Screening was performed as previously described. Briefly, cells were plated at a density of 500 cells/well in 1536 well plates with compounds added using a 1536-head pin tool (Kalypsys, San Diego CA). Cells were incubated with cytotoxic drugs and processed with CellTiter Glo reagent (Promega, Madison, WI) to determine viability after 48 hours. P-gp substrates were identified by comparing compound activity between paired sets of low-expressing (sensitive) and over-expressing (resistant) cell lines.

Inconclusive results are not listed. Activity calls are given as the source filed them. Calls follow the shape of the dose curve; as a rule, active = well fitted inhibition curve with a large enough effect; inconclusive = small, poorly fitted or top-dose-only effect; inactive = flat fitted curve, though single readings scatter.

With `CCN[C@H]1CO[C@@H](O[C@H]2[C@H](O[C@H]3C#C/C=C\C#C[C@]4(O)CC(=O)C(NC(=O)OC)=C3/C4=C\CSSSC)O[C@H](C)[C@@H](NO[C@H]3C[C@H](O)[C@H](SC(=O)c4c(C)c(I)c(O[C@@H]5O[C@@H](C)[C@H](O)[C@@H](OC)[C@H]5O)c(OC)c4OC)[C@@H](C)O3)[C@@H]2O)C[C@@H]1OC`, the Potency is 3.8 nM (active).
To `CCN(C(C)=O)[C@H]1CO[C@@H](O[C@H]2[C@H](O[C@H]3C#C/C=C\C#C[C@]4(O)CC(=O)C(NC(=O)OC)=C3/C4=C\CSSSC)O[C@H](C)[C@@H](NO[C@H]3C[C@H](O)[C@H](SC(=O)c4c(C)c(I)c(O[C@@H]5O[C@@H](C)[C@H](O)[C@@H](OC)[C@H]5O)c(OC)c4OC)[C@@H](C)O3)[C@@H]2O)C[C@@H]1OC` belongs 67.1 nM (active); to `CC(C)(C)OC(=O)Nc1ccc2[nH]c(C(=O)N3C[C@@H](CCl)c4c3cc(O)c3ccccc43)cc2c1`, 33.6 nM (active).
`CN(C)CCOc1ccc2[nH]c(C(=O)N3C[C@@H](CCl)c4c3cc(O)c3ccccc43)cc2c1`: the Potency was 1.7 nM (active).
The result for `COC(=O)c1cc2c3c(cc(O)c2[nH]1)N(C(=O)c1cc2cc(OC)c(OC)c(OC)c2[nH]1)CC3CCl` (stereo not given) reads 4.2 nM (active).

The values above are taken from PubChem BioAssay AID2061323 (National Center for Advancing Translational Sciences (NCATS), 2025).
